Bioassay records (PubChem BioAssay)
POLK inh: DNA polymerase kappa (human) inhibition; purified Pol kappa, fluorescent DNA synthesis assay, 10 min; Potency, µM (doses to about 107 µM), for inactives: top-dose activity, negative = inhibition, hits mostly inhibitors; AID 588579; actives 0.53% (n = 400,000); also: potency is read from the fitted curve at half-maximal effect; % is scaled to controls: 0 for no effect and ±100 for the full control effect
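10 nM Pol kappa preincubated 15 min at room temperature with compounds, then reaction started with substrate at 50 nM final. Fluorescence read kinetically at 0 and 10 min; buffer-only wells served as negative control.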
POLB inh: blocks human DNA polymerase beta activity | P06746 | Pol beta primer extension/strand displacement, fluorescence kinetic | Potency, µM (highest dose often 114 µM), for inactives: at the top dose activity change, negative = inhibition, hits mostly inhibitors | actives 1.3% (n = 340,000); also: potency is read from the fitted curve at half-maximal effect; % is scaled to controls: 0 for no effect and ±100 for the full control effect
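Human Pol beta at 10 nM; strand-displacement substrate 50 nM final. Compound exposure 15 min at room temperature before start, reaction 10 min at room temperature.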
Pol eta inh: inhibitors of human DNA polymerase eta; Q9Y253; recombinant Pol eta, fluorescent DNA replication assay; Potency, µM (series often up to 114 µM), for inactives: at the highest dose activity change, negative = inhibition, actives largely listed as inhibitors; actives 1.2% (n = 390,000); AID 588591; also: potency is read from the fitted curve at half-maximal effect; % is scaled to controls: 0 for no effect and ±100 for the full control effect
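Pol eta (10 nM) was preincubated with compounds for 15 min at room temperature, after which fluorescent replication substrate (50 nM final) was added to start the reaction. Fluorescence was read kinetically at 0 and 10 min.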
PI5P4K alpha inh: inhibitors of human PI5P4K alpha; max response, %; AID 652105; PI5P4Kalpha enzyme, ADP-Glo luminescence, 60 min; hits give low values; actives 1.2% (n = 330,000); P48426; active = max response of -50% or lower; inconclusive = between -30% and -50%; inactive = -30% or higher; also: value at the top dose of about 77 µM; % is scaled to controls: 0 for no effect and ±100 for the full control effect
Target sequence (P48426 whole entry, looked up): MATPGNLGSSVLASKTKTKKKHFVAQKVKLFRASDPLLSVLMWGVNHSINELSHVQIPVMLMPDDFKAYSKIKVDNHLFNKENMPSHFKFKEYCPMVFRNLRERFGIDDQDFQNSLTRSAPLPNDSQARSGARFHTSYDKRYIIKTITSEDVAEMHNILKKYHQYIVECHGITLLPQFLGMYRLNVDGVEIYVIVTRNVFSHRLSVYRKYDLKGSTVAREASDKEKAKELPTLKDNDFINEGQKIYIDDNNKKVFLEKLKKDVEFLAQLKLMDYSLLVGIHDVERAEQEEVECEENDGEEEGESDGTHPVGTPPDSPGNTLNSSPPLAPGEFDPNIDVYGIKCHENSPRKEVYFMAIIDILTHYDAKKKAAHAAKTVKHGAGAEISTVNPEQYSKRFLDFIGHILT
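ADP-Glo luminescence end-point read after a 60 min room-temperature kinase reaction of PI5P4Kalpha plus substrate, initiated with ATP at 5 microM final. Buffer: 0.038 M HEPES pH 7.4, EGTA, 0.1% CHAPS, 5% DMSO.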
Pol iota inh: DNA polymerase iota (human) inhibition. Q9UNA4. Pol iota fluorescent replication assay, 10 min. Potency, µM (series often up to 115 µM), without a hit: top-dose activity, negative = inhibition, hits mostly inhibitors. actives 1% (n = 390,000). AID 588590; also: potency is read from the fitted curve at half-maximal effect
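Pol iota at 10 nM preincubated 15 min with compounds at room temperature; reaction started with fluorescent substrate, 50 nM final. Fluorescence read kinetically at 0 and 10 min; buffer-only wells as negative control.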
WRN helicase inh: blocks human WRN helicase | AID 651768 | Potency, µM (highest dose often 114 µM), inactives show top-dose activity change, negative = inhibition, actives largely listed as inhibitors | Q14191 | actives 0.46% (n = 360,000) | WRN helicase unwinding, fluorescent forked duplex, kinetic; also: potency is read from the fitted curve at half-maximal effect; % is scaled to controls: 0 for no effect and ±100 for the full control effect; nearly all actives have a fitted effect of over 55% in size
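Fluorescence dequenching readout, ex 525 nm/em 598 nm, kinetic mode: forked duplex DNA (100 nM final) with adjacent fluorophore and quencher unwound by WRN (20 nM final) with 2 mM ATP. Compound preincubation 15 min, room temperature.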
* marks the source's active call; other numbers are inactive results; i = inactive; ? = inconclusive; · = no result given; [ ] = dose if it differs, or a comment. Hits are enriched below; roughly 2.8% of the tested compounds scored in any of these assays. Unless noted, calls follow the shape of the dose curve; as a rule, active = well fitted curve in the direction sought with a large enough effect; inconclusive = small, poorly fitted or top-dose-only effect, or another doubt; inactive = no such curve, though single readings can be large; an effect the other way counts as inactive or inconclusive.

SMILES	POLK inh	POLB inh	Pol eta inh	PI5P4K alpha inh	Pol iota inh	WRN helicase inh
C[n+]1cc2c3c(ccc2c2ccc4cc5c(cc4c21)OCO5)OCO3	-11%[60.1 µM]	7.9µM*	?	·	28µM*	·
CSc1nc(O)c(C(c2ccccc2)c2c(O)nc(SC)[nH]c2=O)c(=O)[nH]1	4%	5%	-13%	-53*	4%	2%
Cc1ccc(C(=O)Nc2ccc(C(=O)N/N=C/c3cccnc3)cc2)cc1	-13%	?	-5%	6	79µM*	-14%[11.6 µM]
COc1cc(Br)c(/C=C(\C#N)c2nc3ccccc3[nH]2)cc1OC	-4%	2%	-21%	·	34%	·
CCc1ccc(CNC(=O)c2cnc3c(C)cccn3c2=O)cc1	7%[60.1 µM]	30%	-4%	·	?	·
CN1CCCC1CCNc1ccc2c(=O)c3ccccc3oc2c1 (stereo unspecified)	-18%	30%	-17%	6	-13%	13%
COc1cc(C(=S)N2CCCCC2)ccc1O	-3%[60.1 µM]	7%	4%	·	56µM*	-8%[57.1 µM]
C#CCOCCOCCOCCNc1nc(N2CCN(C(=O)CCCCCCCCCCNC(=O)[C@H](CCCCN)n3cc(CCCC(=O)O)nn3)CC2)nc(N2CCN(C(=O)CCCCCCCCCCNC(=O)[C@@H]([C@H](C)O)n3cc(C)nn3)CC2)n1	-14%	·	-17%	-11	31%	9%
O=C(O)COc1cccc(NC(=O)c2ccccc2)c1	-3%	2%	79µM*	·	?	-3%[57.1 µM]
CSc1nc2ccc(S(=O)(=O)N3CCOCC3)cc2s1	2%	13%	-5%	·	-23%	0%
O=C1/C(=C/c2cccc(Br)c2)SC(=S)N1/N=C/c1cc([N+](=O)[O-])ccc1O	-33%	7%	-17%	-28	?	-4%
Cc1cc(C)c(OCCNC(=O)c2ccccc2Sc2ccccc2C#N)c(C)c1	-13%[60.1 µM]	?	-19%	0	-27%	-4%
COCCNC(=O)C1(C)CCCN(Cc2ccc3ccccc3c2Br)C1 (stereo unspecified)	·	·	·	3	·	-5%
Cc1ccc(NC(=O)Cn2sc3nc(C)cc(C)c3c2=O)c(Cl)c1	-8%	0%	15%	-72*	-15%	5%
O=C(NNc1nc2ccccc2s1)c1ccc(F)cc1	4%	57%	-2%	4	21%	-25%
Cc1cc(C)n2c(=O)c3ccc(Cl)cc3nc2c1C#N	-2%	-11%	-6%	-6	65%	-6%
O=c1c2ccccc2nc(COc2ccccc2)n1/N=C/c1ccc(O)c(O)c1	?	?	32µM*	-15	?	?
Nc1ccc(-c2nc3ccccc3[nH]2)cc1	-1%	?	-21%	0	23%	-6%
Cc1nn(CC(=O)NCc2cccc(F)c2)c(=O)c2cccn12	89µM*	0%	-15%	-2	?	-4%[11.6 µM]
CCOC(=O)C(C(=O)OCC)c1cc(Br)c2noc3c2c1C(=O)c1ccccc1-3	?	79µM*	8.9µM*	-6	?	?
C#CCOCCOCCOCCNc1nc(N2CCN(C(=O)[C@H](CCCCN)n3cc(CN)nn3)CC2)nc(N2CCN(C(=O)[C@H](CCCCN)n3cc([C@@H](N)CC(N)=O)nn3)CC2)n1	9%	·	-8%	-11	8.9µM*	-14%
COC1=CC(=O)C(O)=C(CCCCCCC/C=C/CCCCCCCC2=C(O)C(=O)C=C(OC)C2=O)C1=O	20µM*	·	3.5µM*	-75*	7.9µM*	35µM*
O=c1c2ccccc2sn1-c1cccc(Cl)c1	·	·	1%	-101*	·	0%
CC1=NN(c2ccc(Cl)c(C(=O)O)c2)C(=O)C1	-42%	?	22µM*	-17	1.1µM*	?
COc1ccc(C(=O)/C=C/c2ccccc2)c(O)c1	-1%	-2%	-1%	8	?	-9%
SMILES	POLK inh	POLB inh	Pol eta inh	PI5P4K alpha inh	Pol iota inh	WRN helicase inh
Cc1cccc2c1-c1sc(C(=O)Nc3nccs3)cc1CO2	-14%	25%	-11%	2	-2%	0%
CCN1C(=NCCN2CCOCC2)N[C@@H](CCc2ccccc2)C(C(=O)OC)=C1C	·	36%	·	·	·	·
CC(=O)c1ccc2c(c1)C1C=CCC1C(c1ccc(S(=O)(=O)N3CCOCC3)cc1)N2 (stereo unspecified)	-25%	-1%	?	-65*	4%	?
COc1ccc(NC(=O)Cn2nnc(C(=O)NCc3ccccc3)c2N)c(OC)c1	2%[60.1 µM]	?	10%	-7	?	7%
Cc1ccccc1Nc1nn2c(=O)c3ccc(C(=O)NCc4cccs4)cc3nc2s1	-1%[60.1 µM]	20µM*	?	·	79µM*	·
O=C(NN=C1CCCC1)c1cc(O)cc(O)c1	?	20µM*	50µM*	-79*	35µM*	-33%
CCn1c(C)cc(C(=O)COC(=O)CNC(=O)c2ccco2)c1C	·	·	-1%	-1	·	21%
O=C(N/N=C\c1cccc([N+](=O)[O-])c1O)C1COc2ccccc2O1 (stereo unspecified)	-11%	5%	-8%	-69*	?	-11%
COc1ccc(C(=O)Nc2nnc(CC(=O)N/N=C/c3ccc(O)cc3O)s2)cc1	·	5µM*	·	·	·	·
COc1cc(C2Nc3ccccc3-c3nnc(SCc4ccc(C)cc4)nc3O2)cc(OC)c1O (stereo unspecified)	79µM*	-3%	-3%	·	?	·
Cc1ccc(-c2nc(N/N=C/c3ccncc3)c3ccccc3n2)cc1	-17%	?	45µM*	·	?	-29%[57.1 µM]
COc1ccc2nc(N3C(=O)C(O)=C(C(=O)c4ccco4)C3c3ccc(C)o3)sc2c1 (stereo unspecified)	-21%	·	-12%	-50*	?	-28%
CCCc1ccc(OCc2ccc(C(=O)O)o2)c(OC)c1	?	?	?	5	-19%	-3%
Cc1c(C(=O)Nc2ccccc2Br)oc2ccc(S(=O)(=O)N3CCCCCC3)cc12	-7%[60.1 µM]	9%	-5%	·	3%	·
COc1ccc(OC)c(S(=O)(=O)Nc2ccc(O)c(Sc3ncn[nH]3)c2)c1	-25%	79µM*	?	·	?	?
O=C(c1ccco1)N1CCC2(CCCN(c3ccncc3)C2)CC1	3%[60.1 µM]	·	·	·	·	·
Cc1c(C=Nc2ccc(S(=O)(=O)N(C)C)cc2)c(O)[nH]c(=O)c1C#N	-8%	·	-3%	-90*	185%	-32%
O=C(N/N=C/c1ccccc1O)NC12CC3CC(CC(C3)C1)C2	-3%	2%	-12%	17	-10%	-4%
O=C1CCC/C1=C/Nc1ccc2c(c1)OCO2	-3%	25µM*	5%	5	22%	-6%
COc1ccc(-c2n[nH]c(=S)o2)c(OC)c1	-13%	27%	-6%	-86*	3%	-11%
